# Assay results: PubChem BioAssay (NCATS)
# Records with an inconclusive call do not appear. Values without a mark were called inactive. The source made the active and inactive calls. Calls come from the whole dose curve; as a rule, active = well fitted curve in either direction with a large enough effect (not every such curve was filed as active); inconclusive = small, poorly fitted or top-dose-only effect, or another doubt; inactive = flat fitted curve, though single readings scatter.
# Test: AP1 Signaling Pathway (AID 357);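 note: ME-180 reporter cells stimulated with EGF at its EC50 level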
# Conditions: ME-180 (cervical carcinoma) AP-1-bla reporter, EGF-induced, beta-lactamase ratio, 5 h; at 17.2 µM (top of the series) unless noted
# In short: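 Cells are seeded overnight, exposed to compound titrations and an EC50 level of EGF for 5 hours at 37 °C, then loaded with CCF4 dye for 2.5 hours. Beta-lactamase activity under the AP-1 element is read as a blue/green ratio.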
# % is set by controls: 0 for no effect and ±100 for the full control effect.
row,SMILES,"activity change, negative = inhibition"
1,Cc1nnc2n(-c3ccccc3)c(=O)c3c4c(sc3n12)COC(C(C)C)C4 (stereo not given),-3.43%
2,COc1ccc2c(=O)c(-c3nc(C)cs3)coc2c1,13.2%
3,Cc1cc(=O)oc(C)c1C(=O)NCCc1ccccc1,8.18%
4,CC(C)Cc1[nH]c(=O)c(C#N)c2c1CCCC2,3.62%
5,COc1ccc(/C=N/n2cncn2)cc1COc1ccc(NC(C)=O)cc1,-1.63%
6,O=c1c(-c2ccc(Cl)cc2)[n+]([O-])c2ccccc2n1O,-1.42%
7,C/C(NC(=O)c1ccccc1F)=C1\C(=O)C[C@@H]2[C@H]1C2(C)C,-12.1%
8,COc1cccc(C2/C(=C(/O)c3cnn(-c4ccccc4)c3C)C(=O)C(=O)N2CCN(C)C)c1 (stereo not given),3.35%
9,N#Cc1c(NCCN)nc(NCc2ccccc2)c2c1CCN(Cc1ccccc1)C2,0.0828%
10,COc1ccc(C(=O)Cn2c(N3CCCCC3)nc3c2c(=O)n(C)c(=O)n3C)cc1OC,14.7%
11,COc1ccc(-c2nc3n(c2Br)CCC3)cc1,-3.45%
12,CCOC(=O)c1ccc(CSc2ncn[nH]2)o1,0.882%
13,CCOc1ccc(CCNC(=O)C(O)c2ccccc2)cc1 (stereo not given),13%
14,CN(CCNC(=O)c1ccc(/C=N/O)nc1)Cc1ccccc1,0.297%
15,COC(=O)CSc1nc(C)c(C(C)=O)cc1C#N,4.99%
16,O=C(NCCCn1ccnc1)C(Cc1ccccc1)N1C(=O)c2ccccc2C1=O (stereo not given),-14.7%
17,Cn1ncc(N=Cc2ccccc2O)c1C(=O)Nc1ccccc1,-7.55%
18,O=C(COc1ccc(F)cc1)OCCN1CCOCC1,-4.17%
19,O=C1OC(N2CCN(C/C=C/c3ccccc3)CC2)c2ccccc21 (stereo not given),7.53%
20,CC(=O)O[C@@]12CO[C@@H]1C[C@H](O)[C@@]1(C)C(=O)[C@H](O)C3=C(C)[C@@H](OC(=O)[C@H](O)[C@@H](NC(=O)OC(C)(C)C)c4ccccc4)C[C@](O)([C@@H](OC(=O)c4ccccc4)[C@H]21)C3(C)C,-3.46%
21,CCN(CC)CCn1c(O)c(N=O)c2ccccc21,90.5% [activator] (active)
22,CCN(CC)CCOC(=O)C1(c2ccc(OC)c(OC)c2)CCCC1,10.4%
23,CCCOc1ccccc1C(=O)NCCCC(=O)O,-0.71%
24,Cc1ccc(C2C(C(=O)c3cc4ccccc4o3)=C(O)C(=O)N2CCN(C)C)o1 (stereo not given),-1.56%
25,CN(C)c1cccc2c(S(=O)(=O)N3CCOCC3)cccc12,-2.48%

# Test: NFAT Signaling Pathway (AID 444);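 note: carbachol stimulus at about its EC50 of 1 µM final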
# Conditions: Jurkat NFAT-bla M1, carbachol, beta-lactamase ratio, 5 h; at 17.2 µM (top of the series) unless noted
# In short: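 Read-out: CCF4 FRET ratio (460 nm/530 nm) after 1 h RT dye loading, used for %activity and AC50 from titration series. Cells: Jurkat NFAT-β-lactamase/M1 line, treated with compound plus 1 uM carbachol for 5 h, 37 °C.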
row,SMILES,"activity change, negative = inhibition"
1,CCCNC(=O)N(C)c1nncnc1C(=O)NC,2.36%
2,Cc1cc(C)nc(N(C#N)S(=O)(=O)c2ccccc2Cl)n1,-12.4%
3,COc1ccc(N2C(=O)CN=C2Nc2nc(C)cc(C)n2)cc1,-10%
4,C=CCn1cnc2c(c1=O)c1nc3ccccc3nc1n2-c1ccc(C)cc1,-10.5%
5,CC1(C)Cc2ccccc2-c2c1c(=O)n(-c1ccccc1)c1nnnn21,-24.9%
6,O=S(=O)(c1ccccc1)N1CCC(N2CCN(c3ccccc3)CC2)CC1,6.66%
7,Cc1c(NC(=O)C(CC(=O)O)NCc2ccco2)c(=O)n(-c2ccccc2)n1C (stereo not given),5.18%
8,CC1=C(c2ccc(Cl)cc2)[N+](=O)C(C)(C)N1[O-],13.4%
9,COc1ccc(CNC(=O)[C@H](C)NC(=O)C2CCN(S(=O)(=O)c3ccc(C)cc3)CC2)cc1,0.0617%
10,Cc1cc(=O)oc2cc(OCC(=O)NCc3cccnc3)ccc12,-8.13%
11,Cn1c(OCc2cccnc2)nc2c1c(=O)n(Cc1ccc(Cl)cc1)c(=O)n2C,22%
12,COC(=O)c1ccc(C2/C(=C(\O)c3cccc(OC)c3)C(=O)C(=O)N2CCCN(C)C)cc1 (stereo not given),3.34%
13,CN(C)CCCOC(=O)C1c2ccccc2Oc2ccccc21,-63.3% (active)
14,CCCCCc1nc2sc3c(c2c(=O)n1N)CCC3,-10.1%
15,N#C/C(C(=O)N1CCOCC1)=C1/SC(Cc2ccccc2)C(=O)N1c1ccccc1 (stereo not given),-2.77%
16,Cc1nnc2n(-c3ccccc3)c(=O)c3c4c(sc3n12)COC(C(C)C)C4 (stereo not given),-28.2%
17,COc1ccc2c(=O)c(-c3nc(C)cs3)coc2c1,15.3%
18,Cc1cc(=O)oc(C)c1C(=O)NCCc1ccccc1,-8.25%
19,CC(C)Cc1[nH]c(=O)c(C#N)c2c1CCCC2,2.23%
20,COc1ccc(/C=N/n2cncn2)cc1COc1ccc(NC(C)=O)cc1,2.89%

row,SMILES,"activity change, negative = inhibition"
1,O=c1c(-c2ccc(Cl)cc2)[n+]([O-])c2ccccc2n1O,-15.3%
2,C/C(NC(=O)c1ccccc1F)=C1\C(=O)C[C@@H]2[C@H]1C2(C)C,-24.9%
3,COc1cccc(C2/C(=C(/O)c3cnn(-c4ccccc4)c3C)C(=O)C(=O)N2CCN(C)C)c1 (stereo not given),-7.78%
4,N#Cc1c(NCCN)nc(NCc2ccccc2)c2c1CCN(Cc1ccccc1)C2,21.6%
5,COc1ccc(C(=O)Cn2c(N3CCCCC3)nc3c2c(=O)n(C)c(=O)n3C)cc1OC,21%
6,COc1ccc(-c2nc3n(c2Br)CCC3)cc1,1.51%
7,CCOC(=O)c1ccc(CSc2ncn[nH]2)o1,-2.95%
8,CCOc1ccc(CCNC(=O)C(O)c2ccccc2)cc1 (stereo not given),4.66%
9,CN(CCNC(=O)c1ccc(/C=N/O)nc1)Cc1ccccc1,-21.1%
10,COC(=O)CSc1nc(C)c(C(C)=O)cc1C#N,-0.342%
11,O=C(NCCCn1ccnc1)C(Cc1ccccc1)N1C(=O)c2ccccc2C1=O (stereo not given),7.45%
12,Cn1ncc(N=Cc2ccccc2O)c1C(=O)Nc1ccccc1,7.01%
13,O=C(COc1ccc(F)cc1)OCCN1CCOCC1,-0.67%
14,O=C1OC(N2CCN(C/C=C/c3ccccc3)CC2)c2ccccc21 (stereo not given),10.2%
15,CC(=O)O[C@@]12CO[C@@H]1C[C@H](O)[C@@]1(C)C(=O)[C@H](O)C3=C(C)[C@@H](OC(=O)[C@H](O)[C@@H](NC(=O)OC(C)(C)C)c4ccccc4)C[C@](O)([C@@H](OC(=O)c4ccccc4)[C@H]21)C3(C)C,29.1%
16,CCN(CC)CCn1c(O)c(N=O)c2ccccc21,-17.1%
17,CCN(CC)CCOC(=O)C1(c2ccc(OC)c(OC)c2)CCCC1,-82.2% (active)
18,CCCOc1ccccc1C(=O)NCCCC(=O)O,-4.04%
19,Cc1ccc(C2C(C(=O)c3cc4ccccc4o3)=C(O)C(=O)N2CCN(C)C)o1 (stereo not given),-18.1%
20,CN(C)c1cccc2c(S(=O)(=O)N3CCOCC3)cccc12,-4.98%
